Experimental data reported in PubChem BioAssay (EPA / NIEHS).
Records with an inconclusive call do not appear. Activity calls are given as the source filed them. The calls were made as follows: active = hit-call score of the fitted dose curve at least 0.9, where 1 is the maximum; inconclusive = response in the unintended direction; inactive = score below 0.9.

Molecular target: human Thyroid Receptor alpha (THRa1), THRA (gene 7067) (UniProt P10827)
Experiment: ATG_THRa1_TRANS: Attagene TRANS-FACTORIAL HepG2 Assay for human Thyroid Receptor alpha (THRa1) (AID 2283014)
Procedure: ATG_TRANS is a cell-based, multiplexed-readout assay that uses HepG2, a human liver cell line, with measurements taken at 24 hours after chemical dosing in a 24-well plate.ATG_THRa1_TRANS is one of 30 assay component(s) measured or calculated from the ATG_TRANS assay. It is designed to make measurements of mRNA induction, a form of inducible reporter, as detected with fluorescence intensity signals by Reverse transcription polymerase chain reaction (RT-PCR) and Capillary electrophoresis technology.Data from the assay component ATG_THRa1_TRANS was analyzed into 1 assay endpoint. This assay endpoint, ATG_THRa1_TRANS, was analyzed in the positive analysis fitting direction relative to DMSO as the negative control and baseline of activity. Using a type of inducible reporter, measures of mRNA for gain-of-signal activity can be used to understand the reporter gene at the transcription factor-level as they relate to the gene THRA. Furthermore, this assay endpoint can be referred to as a primary readout, because this assay has produced multiple assay endpoints where this one serves a reporter gene function. To generalize the intended target to other relatable targets, this assay endpoint is annotated to the nuclear receptor intended target family, where the subfamily is non-steroidal.
Human liver HepG2 cells are transiently transfected with multiple reporter transcription units (MRTUs) in 6-well plates using FuGene 6 reagent (Roche; 3 ml FuGene/1 mg DNA). The MRTU constructs are regulated by a cis-regulating element (promoter). […] A major difference between the CIS and TRANS system is that in CIS activities of endogenous TFs are measured, whereas the TRANS assay evaluates changes in activities of exogenous, chimeric NR-Gal4 proteins. […] At the end of 24 hour incubation, total RNA was isolated using TriZol reagent (Invitrogen). The isolated RNA is then reverse-transcribed using oligo(dT) primer and Mo-MLV reverse transcriptase (Invitrogen) with DNAse I (Ambion) treatment for 30 min. The one-tenth of the produced cDNA was amplified by PCR using Taq DNA polymerase (Invitrogen) and two reporter sequence-specific primers. The PCR products were fluorescently labeled by primer extension with 6-arboxyfluorescein (6-FAM) 5'-labeled reporter sequence-specific primer (2 min at 95 C, 20 s at 68 C and 10 min at 72 C) and these products were digested with 5U of HpaI (New England Biolabs) for 2h at 37 C. The fragments were purified using Qiaquick PCR columns (Qiagen), analyzed on an ABI 3130xL genetic analyzer (Applied Biosystems) with peak positions identified by using a set of X-rhodamine (ROX)-labeled MapMarker1000 molecular weight standards (BioVentures). The raw capillary electrophoresis data was processed using Attagraph software (Attagene).

Chain of human Thyroid Receptor alpha (THRa1), THRA (gene 7067) (P10827 whole entry, looked up): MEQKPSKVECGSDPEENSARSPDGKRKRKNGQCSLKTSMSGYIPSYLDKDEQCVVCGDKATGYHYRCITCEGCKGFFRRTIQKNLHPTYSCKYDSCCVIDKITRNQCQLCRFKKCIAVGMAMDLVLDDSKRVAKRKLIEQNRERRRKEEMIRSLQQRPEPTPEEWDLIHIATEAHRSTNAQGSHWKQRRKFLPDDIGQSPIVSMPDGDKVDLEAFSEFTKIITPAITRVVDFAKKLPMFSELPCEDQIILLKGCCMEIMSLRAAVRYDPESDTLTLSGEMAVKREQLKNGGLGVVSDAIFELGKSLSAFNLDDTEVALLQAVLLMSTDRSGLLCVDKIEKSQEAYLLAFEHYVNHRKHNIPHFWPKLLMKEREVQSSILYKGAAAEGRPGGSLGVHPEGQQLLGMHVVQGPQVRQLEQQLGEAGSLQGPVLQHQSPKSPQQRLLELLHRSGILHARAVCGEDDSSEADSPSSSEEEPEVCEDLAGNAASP

Row | SMILES | outcome | AC50
1 | CCCCCCCC[Si](OCC)(OCC)OCC | inactive | –
2 | CCN(Cc1cccc(S(=O)(=O)O)c1)c1ccc(C(=C2C=CC(=[N+](CC)Cc3cccc(S(=O)(=O)O)c3)C=C2)c2ccccc2S(=O)(=O)[O-])cc1 | inactive | –
3 | CCCCCCCCCCCCO | inactive | –
4 | Cc1cc2c(cc1C(F)(F)F)N(C(=O)Nc1ccc(Oc3cccnc3C)nc1)CC2 | inactive | –
5 | O=C1c2ccccc2C(=O)N1CCc1noc(-c2ccc(CN3CCCCCC3)s2)n1 | inactive | –
6 | CCCC(=O)OCCC(C)C | inactive | –
7 | CCCCCCCCCCCC[N+](C)(C)C | inactive | –
8 | OCCO | inactive | –
9 | O=C1CCC(C2CCCCC2)CC1 | inactive | –
10 | O=C(OCCCCCCOC(=O)c1ccccc1)c1ccccc1 | inactive | –
11 | O=c1c(-c2ccc(O)cc2)coc2cc(O)cc(O)c12 | inactive | –
12 | O=C(Nc1ccc(Cl)cc1)Nc1ccc(Cl)c(Cl)c1 | inactive | –
13 | O=C1O[C@H]([C@@H](O)CO)C(O)=C1O | inactive | –
14 | CCCOC(=O)c1cc(O)c(O)c(O)c1 | inactive | –
15 | COCC(C)OCC(C)OCC(C)O (stereo not given) | inactive | –
16 | C[C@]12CC[C@@H]3c4ccc(O)cc4CC[C@H]3[C@@H]1CC[C@H]2O | inactive | –
17 | CCCCOC(=O)CC(CC(=O)OCCCC)(OC(C)=O)C(=O)OCCCC | inactive | –
18 | CCCCCCCCOc1ccc(C(=O)c2ccccc2)c(O)c1 | inactive | –
19 | CC1(C)NC(=O)N(c2ccc([N+](=O)[O-])c(C(F)(F)F)c2)C1=O | inactive | –
20 | CN(C)c1ccc(C(=C2C=CC(=[N+](C)C)C=C2)c2ccc(N(C)C)cc2)cc1 | inactive | –

Row | SMILES | outcome | AC50
21 | c1ccc2n[nH]nc2c1 | inactive | –
22 | COc1cc(C(=O)NC2CCN(C)CC2)ccc1Nc1ncc2c(n1)N(C1CCCC1)CC(F)(F)C(=O)N2C | inactive | –
23 | Cc1ccc2oc(CN(Cc3ccccc3)C(=O)Nc3c(F)cc(F)cc3F)c(-c3ccc(Cl)cc3)c2c1 | inactive | –
24 | CCCCCc1ccc(N)cc1 | inactive | –
25 | Cc1oc2c(NC(=O)c3c(Cl)cccc3Cl)cccc2c1C(C)(C)O | inactive | –
26 | CCCCCCCCOC(=O)c1cc(O)c(O)c(O)c1 | inactive | –
27 | Cc1occc1C(=O)Nc1ccc(C(=O)N2CCC(F)(F)/C(=C\C(=O)N3CCC(N4CCCCC4)CC3)c3ccccc32)cc1 | – | 53.8 µM (active)
28 | CC(O)CC(C)(C)O (stereo not given) | inactive | –
29 | Cc1ccc(C(C)C)cc1 | inactive | –
30 | c1ccc(C[n+]2cccc3ccccc32)cc1 | inactive | –
31 | CC1=CC(=O)/C(=C(/C)O)C(=O)O1 | inactive | –
32 | CCCCCCCCCCCO | inactive | –
33 | Cc1cccc2ccccc12 | inactive | –
34 | CC(C)(c1cc(Br)c(O)c(Br)c1)c1cc(Br)c(O)c(Br)c1 | inactive | –
35 | NCc1cccc(C2CCN(C(=O)c3ccc(C#Cc4ccccc4F)o3)CC2)c1 | inactive | –
36 | CCCCOC(=O)c1ccc(O)cc1 | inactive | –
37 | O=C(O)c1ccccc1-n1cc(C(=O)O)c(=O)c2cc(Nc3c(F)cc(F)cc3Cl)c(Cl)cc21 | inactive | –
38 | CN(C)C(=O)C1(N2CCCCC2)CCN(CC[C@@]2(c3ccc(Cl)c(Cl)c3)CN(C(=O)c3ccccc3)CCO2)CC1 | inactive | –
39 | O=c1[nH]sc2ccccc12 | inactive | –
40 | CCCCCCCCN(C)CCCCCCCC | inactive | –
